Results filed as inconclusive are left out. Where a call stands in place of a potency, no number is given. The source made the active and inactive calls. Calls come from the whole dose curve; as a rule, active = well fitted inhibition curve with a large enough effect; inconclusive = small, poorly fitted or top-dose-only effect; inactive = no such curve, though single readings can be large or run the other way.

Sequence of Tumor susceptibility gene 101 protein (Homo sapiens) (Q99816 whole entry, looked up, the tested form may be a part): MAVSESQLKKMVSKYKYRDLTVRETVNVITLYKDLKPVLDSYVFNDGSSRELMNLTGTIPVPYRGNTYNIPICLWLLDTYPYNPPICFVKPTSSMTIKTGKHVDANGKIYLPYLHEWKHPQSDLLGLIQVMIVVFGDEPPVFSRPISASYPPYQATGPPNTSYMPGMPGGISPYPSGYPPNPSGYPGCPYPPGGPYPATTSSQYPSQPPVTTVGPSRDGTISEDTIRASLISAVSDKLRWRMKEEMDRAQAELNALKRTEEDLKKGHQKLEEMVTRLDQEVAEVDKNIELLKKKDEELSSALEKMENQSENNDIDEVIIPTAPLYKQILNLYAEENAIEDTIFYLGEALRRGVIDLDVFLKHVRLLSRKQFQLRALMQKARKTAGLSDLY

This assay has as its target Tumor susceptibility gene 101 protein (Homo sapiens) (UniProt Q99816). In words: qHTS Assay for Iinhibitors of HIV-1 Budding by Blocking the Interaction of PTAP/TSG101: Hit Validation in TR assay. As to conditions: Tsg101 binding domain + Texas Red-labeled PTAP peptide, fluorescence polarization, 20 min; series mostly up to 57.5 µM. Summed up:
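Texas Red-PTAP peptide (50 nM) binding to Tsg101 binding domain (10 uM), both final, in pH 7.5 HEPES buffer, read as polarization after 20 min at room temperature; compounds pinned before peptide addition.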
For orientation: Quantitative high-throughput screening tests each substance at several concentrations.
As to `Cc1cc2nc3c(=O)[nH]c(=O)[nH]c3nc2c([N+](=O)[O-])c1N`, the Potency result was “inactive”.

Take `COC(=O)CN1C(=S)N(c2ccc(OC)cc2)C(=O)/C1=C/c1ccc(N2CCOCC2)cc1`: the Potency entry is “inactive”.

With `CCn1nc(-c2ccccc2)c2nc3ccccc3nc21`, the Potency entry was “inactive”.

As for `CSc1ccc(C2C(C(=O)c3ccco3)=C(O)C(=O)N2c2nnc(SC)s2)cc1` (configuration not stated), the Potency result was “inactive”.

As to `O=S(=O)(Nc1nc2n(n1)C(c1ccccc1)C=C(c1ccc(Cl)cc1)N2)c1ccccc1` (configuration not stated), the Potency entry is “inactive”.

Consider `CCc1cc(C(=O)Nc2ccc(OC)nc2)sc1C`, for which the Potency result was “inactive”.

As to `Nc1nnnn1/N=C/c1cc(Cl)cc(Cl)c1O`, the Potency entry is “inactive”.

For the molecule `COC(=O)C[n+]1cccc2ccccc21`, the Potency result is “inactive”.

Take `COc1cccc(NC(=O)/C(C#N)=C/c2ccc(-c3ccc(C)cc3)o2)c1`: the Potency result is “inactive”.

In the case of `O=C1/C(=C\c2ccc(-c3ccccc3Cl)o2)SC(=S)N1CC1CCCO1` (configuration not stated), the Potency result is “inactive”.

On to `CCOC(=O)c1cc2n(c1/N=C/N(C)C)-c1ccccc1C2=O`, for which the Potency result is “inactive”.

For `Nc1ccc2nc3c(=O)n(C4CCCCC4)c(=O)[nH]c3nc2c1`, the Potency result is “inactive”.

`COc1ccc(C2C(C(=O)c3cccs3)=C(O)C(=O)N2c2nnc(C)s2)cc1OC` (configuration not stated): the Potency result was “inactive”.

`COc1cc(C2C=C(c3cccs3)Nc3ncnn32)cc(OC)c1OC` (configuration not stated): the Potency entry is “inactive”.

As for `O=C(NC1CC1)c1cccc2c1C(=O)c1ccc(N3CCC(Cc4ccccc4)CC3)cc1S2(=O)=O`, the Potency entry was “inactive”.

Regarding `CC(C)(C)c1cc[n+](-c2[nH]c(=O)sc2/C=N/NC(=O)c2ccccc2[O-])cc1`, the Potency result is “inactive”.

Take `COc1ccccc1N1C(=O)c2cccc3c(N(C)CCO)ccc(c23)C1=O`: the Potency entry was “inactive”.

Consider `COc1cc(OC)c(-c2cc(C(=O)O)ccc2OC)c(OC)c1`, for which the Potency entry was “inactive”.

On to `COc1ccc(OC)c(/C=C2\N=C(c3ccccc3)OC2=O)c1`, for which the Potency result was “inactive”.

For the molecule `O=C(NCC1CCCO1)c1cccc2c1C(=O)c1ccc(N3CCC(Cc4ccccc4)CC3)cc1S2(=O)=O` (configuration not stated), the Potency entry is “inactive”.

`Cc1cc2c(cc1C)NC(c1c(C)n(C)n(-c3ccccc3)c1=O)C1=C(CC(C)(C)CC1=O)N2` (configuration not stated): the Potency result is “inactive”.

As to `O=Cc1ccc2noc(-c3ccc(F)cc3)c2c1`, the Potency result is “inactive”.
